We go through 7 molecules from PubChem BioAssay (NCATS).

The structures appear in SMILES notation. A number with no mark means an inactive call. Inconclusive results are not listed. Activity calls are given as the source filed them. Calls come from the whole dose curve; as a rule, active = well fitted curve in the direction sought with a large enough effect; inconclusive = small, poorly fitted or top-dose-only effect, or another doubt; inactive = no such curve, though single readings can be large; an effect the other way counts as inactive or inconclusive. Where a SMILES comes first, the peptide text is derived from it. [ ]: non-standard residue; d: D form. The star is where a group is joined. Dolaproine = CO[C@@H]([C@@H]1CCCN1)[C@@H](C)C(=O)O; Dil = CC[C@H](C)[C@H](NC)[C@@H](CC(=O)O)OC; Doe = c1ccc(C[C@H](N*)c2nccs2)cc1; Aib = CC(C)(N)C(=O)O

Assay [1] deals with Zika virus NS2B-NS3 protease (linked construct). The assay is described as follows: Primary screen NINDS Rhodamine qHTS for Zika virus inhibitors (AID 1347160). Note: nearly all actives have a fitted effect of over 55% in size. Note: potency is the fitted concentration of half-maximal effect. The method, boiled down: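 Each compound, titrated, sat 15 min with 25 nM linked protease before 1.5 microM Rhodamine110 substrate went in. Fluorescence gain over the next 15 min, in pH 8.0 Tris with Tween 20, gave Hill-fitted curves.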
For orientation: qHTS replaces the single test concentration by a dilution series.

Assay [2] concerns the target Glutathione peroxidase 1 (Homo sapiens) (UniProt P07203). The assay is described as follows: Primary qHTS Assay for Inhibitors of Recombinant Selenoprotein Glutathione Peroxidase 1 (GPX1) (AID 1845191). Note: nearly all actives have a fitted effect of over 65% in size. An outline of the steps:
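NADPH consumption tracked by fluorescence at 340/450 nm between t=0 and t=15 min, room temperature. Final mix: 10 nM GPX1, 100 nM glutathione reductase, 1 mM GSH, 0.5 mM NADPH, 0.5 mM cumene hydroperoxide, 0.01% BSA; 30 min compound–enzyme preincubation.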

The nature of assay [3]: Primary fluorescence-based thiol-reactive (MSTI) qHTS assay for identification of artifact compounds. (AID 1845221). Note: nearly all actives have a fitted effect of over 65% in size. Note: potency is the fitted concentration of half-maximal effect. An outline of the steps:
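MSTI probe at 4 uM final in 2% DMSO/PBS pH 7.4; compounds, 1 h at room temperature in dark. Fluorescence Ex/Em 525/598 nm, normalised to Acetyl-MSTI and MSTI, fitted to 4-parameter Hill.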

In assay [4] the test system is Nanoluciferase (engineered Oplophorus gracilirostris luciferase). The assay is described as follows: Primary Nanoluciferase (NLuc) qHTS assay for identification of artifact compounds. (AID 1845222).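 Note: 0% = DMSO and -100% = no enzyme.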 The method, boiled down:
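Compounds are pinned into diluted (1:55) conditioned medium of NLuc-expressing S16 cells and held 15 min at room temperature protected from light. Nano-Glo substrate follows, and luminescence is read 5 min later.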

In assay [5] the test system is CRL-7250. The assay is described as follows: Cytotoxic Profiling of Annotated Libraries Using Quantitative High-Throughput Screening (AID 1296008). For max response: % is set by controls: 0 for no effect and ±100 for the full control effect. Note: nearly all actives have a fitted effect of over 60% in size. Note: potency is the fitted concentration of half-maximal effect. As to conditions: Five cell lines viability, CellTiter-Glo ATP luminescence, 48-72 h; max response: hits give low values. An outline of the steps:
(§1)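 Cytotoxicity was measured as CellTiter-Glo ATP luminescence, read after 10 min at room temperature. Compound treatment of the cells lasted 48 or 72 hr at 37 degrees Celsius in a qHTS format.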

In assay [6] the test system is C33A. The assay is described as follows: Primary qHTS to identify gynecologic anti-cancer compounds using libraries of approved drugs and bioactive compounds (AID 1345084). Note: nearly all actives have a fitted effect of over 55% in size. Note: potency is the fitted concentration of half-maximal effect. The note with it: Gynecologic cancer cell panel viability, ATPlite luminescence, 48 h; series mostly up to 57.5 µM. An outline of the steps: (§2)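 Cells, 1,000 per well, plated 16 h, then exposed 48 h at 37 C to compounds. Viability by ATPlite luminescence after 15 min at room temperature.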

For assay [7], the system named is CAOV3. Described as above. As to conditions: Gynecologic cancer cell panel viability, ATPlite luminescence, 48 h; series mostly up to 57.5 µM. An outline of the steps: as §2
(ATP-based viability assays read luminescence as a measure of living cells.)

The subject of assay [8] is CASKI. Described as above. As to conditions: Gynecologic cancer cell panel viability, ATPlite luminescence, 48 h; series mostly up to 57.5 µM. The method, boiled down:
as §2

In assay [9] the test system is Es-2. The description is as above. The note with it: Gynecologic cancer cell panel viability, ATPlite luminescence, 48 h; series mostly up to 57.5 µM. An outline of the steps: as §2
Assay [10] has as its system Hek293T. The assay is described as above. As to conditions: Gynecologic cancer cell panel viability, ATPlite luminescence, 48 h, control line for the selectivity index; series mostly up to 57.5 µM. The method, boiled down:
as §2

In assay [11] the test system is JEG-3. The description is as above. The note with it: Gynecologic cancer cell panel viability, ATPlite luminescence, 48 h; series mostly up to 57.5 µM. The method, boiled down: as §2
Assay [12] concerns OV90. The assay is described as above. As to conditions: Gynecologic cancer cell panel viability, ATPlite luminescence, 48 h; series mostly up to 57.5 µM. The method, boiled down: as §2
The subject of assay [13] is PA-1. The assay is described as above. As to conditions: Gynecologic cancer cell panel viability, ATPlite luminescence, 48 h; series mostly up to 57.5 µM. The method, boiled down: as §2
Assay [14] relates to Tov-21-G. The assay is described as above. The note with it: Gynecologic cancer cell panel viability, ATPlite luminescence, 48 h; series mostly up to 57.5 µM. The method, boiled down:
as §2

The test system of assay [15] is Tov112D. The assay is described as above. The note with it: Gynecologic cancer cell panel viability, ATPlite luminescence, 48 h; series mostly up to 57.5 µM. An outline of the steps: as §2
Assay [16] concerns the target Calcium and integrin-binding protein 1 (Homo sapiens) (UniProt Q99828). Put plainly: Primary qHTS for Identification of Calcium Integrin Binding Protein 1 (CIB1) Competitor (AID 1508620).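 Note: GST tagged CIB1 binding a fluorescein labelled alphaIIb integrin peptide tracer; top concentration of the series differs between compounds; % is set by controls: 0 for no effect and ±100 for the full control effect.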 The method, boiled down: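 CIB1-GST (1 uM final) and compound incubated 15 min at room temperature before adding FITC-alphaIIb peptide tracer (100 nM final). Competition for binding read by fluorescence polarization (ex 480, em 540) after another 15 min at room temperature.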

The target in assay [17] is Phospholipid hydroperoxide glutathione peroxidase GPX4 (Homo sapiens) (UniProt P36969). Put plainly: Primary qHTS Assay for Inhibitors of Recombinant Selenoprotein Glutathione Peroxidase 4 (GPX4) (AID 1845192). Note: % is set by controls: 0 for no effect and ±100 for the full control effect; nearly all actives have a fitted effect of over 65% in size. An outline of the steps: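 NADPH consumption followed by fluorescence at 340/450 nm, t=0 and after 15 min at room temperature. Reaction started with cumene hydroperoxide (0.5 mM final) after 30 min compound–GPX4 preincubation; final 200 nM GPX4, 100 nM GR, 1 mM GSH, 0.5 mM NADPH.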

Assay [18] addresses Luciferin 4-monooxygenase (Photinus pyralis) (UniProt P08659). The assay is described as follows: Primary firefly luciferase (FLuc) qHTS assay for identification of artifact compounds. (AID 1845220). Note: nearly all actives have a fitted effect of over 60% in size. As to conditions: outcome: dose series up to 54.1 µM unless noted. The method, boiled down:
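Cell-free, 1536-well qHTS. Buffer pH 7.6 with 0.01% Tween-20 and 0.05% BSA; 10 uM D-luciferin, 10 uM ATP; 10 nM P. pyralis luciferase; luminescence after 5 min.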

Assay [19] has as its system NIH3T3. Put plainly: Cytotoxic Profiling of Annotated Libraries Using Quantitative High-Throughput Screening (AID 1296008). For max response: % is set by controls: 0 for no effect and ±100 for the full control effect. Note: nearly all actives have a fitted effect of over 60% in size. Note: potency is the fitted concentration of half-maximal effect. As to conditions: Five cell lines viability, CellTiter-Glo ATP luminescence, 48-72 h; max response: hits give low values. The method, boiled down: as §1
For assay [20], the system named is Zika virus NS2B-NS3 protease (unlinked complex). The assay is described as follows: Primary screen GU Rhodamine qHTS for Zika virus inhibitors: Unlinked NS2B-NS3 protease assay (AID 1347159). Note: nearly all actives have a fitted effect of over 60% in size. Note: potency is the fitted concentration of half-maximal effect. The method, boiled down:
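In dose–response format, inhibition of unlinked protease (25 nM) was measured with 1.5 microM bis-peptide Rhodamine110 substrate. Aprotinin served as the intraplate control.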

Chain of Calcium and integrin-binding protein 1 (Homo sapiens) (Q99828 whole entry, looked up): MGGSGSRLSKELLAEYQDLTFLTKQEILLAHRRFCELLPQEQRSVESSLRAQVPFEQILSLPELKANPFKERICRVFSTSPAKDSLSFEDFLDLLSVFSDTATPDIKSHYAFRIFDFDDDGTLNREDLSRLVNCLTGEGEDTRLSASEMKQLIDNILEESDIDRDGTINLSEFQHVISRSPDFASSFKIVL
Chain of Glutathione peroxidase 1 (Homo sapiens) (P07203 whole entry, looked up): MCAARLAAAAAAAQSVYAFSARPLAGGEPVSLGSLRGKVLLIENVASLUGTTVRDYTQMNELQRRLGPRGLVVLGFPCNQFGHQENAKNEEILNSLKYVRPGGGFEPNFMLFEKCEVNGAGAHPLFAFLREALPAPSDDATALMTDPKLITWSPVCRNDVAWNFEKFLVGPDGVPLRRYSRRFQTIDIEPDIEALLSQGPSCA
Chain of Phospholipid hydroperoxide glutathione peroxidase GPX4 (Homo sapiens) (P36969 whole entry, looked up): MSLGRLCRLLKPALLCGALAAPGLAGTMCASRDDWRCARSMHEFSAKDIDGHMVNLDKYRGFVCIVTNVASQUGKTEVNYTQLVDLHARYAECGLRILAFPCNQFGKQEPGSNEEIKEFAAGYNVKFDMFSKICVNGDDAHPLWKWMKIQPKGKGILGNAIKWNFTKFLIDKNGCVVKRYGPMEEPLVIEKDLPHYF

With `C#CC1(O)CCC2C3CCC4=CC(=O)CCC4=C3C=CC21C` (centres undefined), the Potency result in [1], in [2], in [3], in [4], in assay [6] and in assay [7] was “inactive” in each case. Further, the Potency entry in [8], in assay [9], in [10], in assay [11], in assay [12] and in assay [14] was “inactive” in each case. Moreover, the Potency entry in [15] was “inactive”. The max response in assay [5] was -2.47%. Also, in assay [13], the Potency is 11200 nM (active).
Turning to `CC[C@H](C)[C@@H]([C@@H](CC(=O)N1CCC[C@H]1[C@H](OC)[C@@H](C)C(=O)N[C@@H](Cc1ccccc1)c1nccs1)OC)N(C)C(=O)[C@@H](NC(=O)C(C)(C)N)C(C)C` (H-[Aib]V[Dil][Dolaproine]-Doe), the Potency entry in [1], in assay [16], in assay [2], in assay [17], in [3] and in assay [4] was “inactive” in each case. Further, the Potency entry in [7] and in assay [10] was “inactive” each time. Besides, in assay [18], the molecule was called inactive. In assay [19], the max response was -54.1%.
As to `CC/C=C/C=C/C1(C)OC(OC)=C(C(=O)C2C(C)C(=O)c3cc(OC)c(O)c(O)c3C2(C)O)C1=O` (centres undefined), the Potency in [20] was 6310 nM (active); in assay [1], 10000 nM (active); in assay [3] it was 1300 nM (active). The Potency result in assay [16], in [2], in assay [17], in assay [4], in assay [6] and in [7] was “inactive” throughout. The Potency result in [8], in [10], in [11], in [12] and in assay [15] was “inactive” in each case. The max response in assay [5] is -16.8%.
On to `CO/C1=C\C(C)=C\[C@@H](C)[C@@H](O)[C@@H](C)C/C(C)=C/C=C/[C@H](OC)[C@@H]([C@@H](C)[C@@H](O)[C@H](C)[C@@]2(O)C[C@@H](O)[C@H](C)[C@@H](C(C)C)O2)OC1=O`, for which the Potency result in [20], in [1], in [16], in assay [17], in [3] and in assay [4] was “inactive” each time. Moreover, the Potency entry in [8] and in assay [11] was “inactive” each time. Moreover, the call in assay [18] was inactive. Further, the Potency is 86.2 nM (active) in [5]; 141 nM (active) in assay [6]; 126 nM (active) in assay [7]; 79.4 nM (active) in assay [9]; 100 nM (active) in [10]; 89.1 nM (active) in [12]. Moreover, the Potency in assay [13] was 89.1 nM (active); in assay [15] it was 100 nM (active).
As for `CC[C@@H](C)[C@H]1C(=O)O[C@H](C(C)C)C(=O)N(C)[C@@H](C(C)C)C(=O)O[C@H](C(C)C)C(=O)N(C)[C@@H](C(C)C)C(=O)O[C@H](C(C)C)C(=O)N1C`, the Potency result in assay [20], in assay [1], in [16], in assay [2], in [17] and in [3] was “inactive” in each case. Also, the Potency result in [4], in [8] and in assay [11] was “inactive” in each case. For the same molecule, the result in [18] was inactive. Also, the Potency in assay [5] is 3850 nM (active).
Consider `C[C@@H](CN1CCC2(CC1)C(=O)NCN2c1cccc(F)c1)NC(=O)c1ccc(Br)cc1`, for which the Potency result in assay [20], in assay [1], in [16], in assay [2], in [17] and in [3] was “inactive” each time. Moreover, the Potency result in assay [4], in assay [6], in assay [7], in assay [9], in assay [11] and in [12] was “inactive” in each case. The Potency result in assay [13] and in assay [14] was “inactive” in each case. The call in assay [18] and in assay [5] was inactive.
Take `C=C1CC[C@H]2[C@@H](/C=C(\C)C(=O)[C@@]3(OC(C)=O)C[C@H](C)[C@H](OC(=O)c4ccccc4)[C@@H]3[C@H]1OC(C)=O)C2(C)C`: the Potency result in assay [20], in [1], in [16], in assay [2], in [17] and in assay [3] was “inactive” throughout. Moreover, the Potency entry in assay [4], in assay [6], in assay [7], in assay [8], in [9] and in assay [10] was “inactive” throughout. The Potency entry in assay [11], in [12], in [13], in assay [14] and in [15] was “inactive” each time. Further, the outcome in [18] was inactive. For the same molecule, the figures for the max response in assay [5] and in assay [19] were 1.55% and -4.22%, respectively.
